PubChem BioAssay AID1159580 (chemical genetic matrix, 2015)
The whole screen tested about 5,500 compounds, of which about 2,000 (36%) were called active. Not shown: some 18% with an inconclusive outcome. The list shows a part of the results. A number with no mark means an inactive call. Cut-off read from the data, not from the text of the source: active = normalized growth mostly below about 0.91 (no sharp cut-off); inconclusive = no clear call, values can overlap the other calls; inactive = mostly above about 0.92.

Assay: chemical genetic growth profiling, strain panel (AID 1159580);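 note: tested at 20 µM; growth read once vehicle control cultures reached saturation at 30 °C; 1 = growth at the plate median or of vehicle wells; lower values mean less growth of the strain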
Settings: S. cerevisiae deletion strains, growth OD

CN1CCC(=C2c3ccccc3CCc3sccc32)CC1
normalized growth (locus YAL021C, strain ccr4, hits give low values): 0.91
normalized growth (locus YAL026C, strain drs2, hits give low values): 0.956
normalized growth (locus YAL030W, strain snc1, hits give low values): 0.987
normalized growth (locus YBL061C, strain skt5, hits give low values): 0.967
normalized growth (locus YBR009C, strain hhf1, hits give low values): 0.986
normalized growth (locus YBR023C, strain chs3, hits give low values): 0.969
normalized growth (locus YBR171W, strain sec66, hits give low values): 0.961
normalized growth (locus YBR231C, strain swc5, hits give low values): 0.965
normalized growth (locus YBR279W, strain paf1, hits give low values): 0.959
normalized growth (locus YCL011C, strain gbp2, hits give low values): 0.958
normalized growth (locus YCL016C, strain dcc1, hits give low values): 0.948
normalized growth (locus YCL069W, strain vba3, hits give low values): 0.977
normalized growth (locus YCR088W, strain abp1, hits give low values): 0.979
normalized growth (locus YDL005C, strain med2, hits give low values): 0.968
normalized growth (locus YDL040C, strain nat1, hits give low values): 0.98
normalized growth (locus YDR001C, strain nth1, hits give low values): 0.96
normalized growth (locus YDR069C, strain doa4, hits give low values): 0.905
normalized growth (locus YDR137W, strain rgp1, hits give low values): 1.08
normalized growth (locus YDR159W, strain sac3, hits give low values): 0.952
normalized growth (locus YDR195W, strain ref2): 0.954
normalized growth (locus YDR297W, strain sur2, hits give low values): 0.976
normalized growth (locus YDR334W, strain swr1, hits give low values): 0.972
normalized growth (locus YDR335W, strain msn5, hits give low values): 0.949
normalized growth (locus YDR392W, strain spt3, hits give low values): 0.93
normalized growth (locus YEL003W, strain gim4, hits give low values): 0.982
normalized growth (locus YEL037C, strain rad23, hits give low values): 0.975
normalized growth (locus YEL061C, strain CIN8 (second series), hits give low values): 0.967
normalized growth (locus YER015W, strain faa2, hits give low values): 0.967
normalized growth (locus YER016W, strain bim1, hits give low values): 0.995
normalized growth (locus YER111C, strain swi4, hits give low values): 0.954
normalized growth (locus YER155C, strain BEM2 (second series), hits give low values): 0.933
normalized growth (locus YFR010W, strain ubp6, hits give low values): 0.961
normalized growth (locus YGL167C, strain pmr1, hits give low values): 0.969
normalized growth (locus YGL173C, strain kem1, hits give low values): 0.972
normalized growth (locus YGL227W, strain vid30, hits give low values): 0.941
normalized growth (locus YGL240W, strain doc1, hits give low values): 0.998
normalized growth (locus YGL253W, strain hxk2, hits give low values): 0.977
normalized growth (locus YHR013C, strain ard1, hits give low values): 0.842 (active)
normalized growth (locus YHR027C, strain rpn1, hits give low values): 0.954
normalized growth (locus YHR030C, strain SLT2, hits give low values): 0.943
normalized growth (locus YHR079C, strain IRE1, hits give low values): 0.97
normalized growth (locus YHR142W, strain chs7, hits give low values): 0.951
normalized growth (locus YJL092W, strain hpr5, hits give low values): 0.975
normalized growth (locus YJL095W, strain BCK1 (second series), hits give low values): 0.973
normalized growth (locus YJL095W, strain BCK1, hits give low values): 1.02
normalized growth (locus YJL115W, strain asf1, hits give low values): 0.922
normalized growth (locus YJL129C, strain trk1, hits give low values): 0.967
normalized growth (locus YJL154C, strain vps35, hits give low values): 0.968
normalized growth (locus YJL164C, strain tpk1, hits give low values): 0.968
normalized growth (locus YJL166W, strain qcr8, hits give low values): 0.98
normalized growth (locus YJR066W, strain TOR1, hits give low values): 0.941
normalized growth (locus YKL160W, strain elf1, hits give low values): 0.935
normalized growth (locus YKR026C, strain gcn3, hits give low values): 0.966
normalized growth (locus YKR091W, strain srl3, hits give low values): 0.964
normalized growth (locus YLL001W, strain dnm1, hits give low values): 0.987
normalized growth (locus YLL026W, hits give low values): 0.982
normalized growth (locus YLL041C, strain sdh2, hits give low values): 0.961
normalized growth (locus YLR027C, strain aat2, hits give low values): 0.95
normalized growth (locus YLR113W, strain HOG1, hits give low values): 1.01
normalized growth (locus YLR221C, strain rsa3, hits give low values): 0.997
normalized growth (locus YLR258W, strain gsy2, hits give low values): 0.966
normalized growth (locus YLR262C, strain YPT6 (second series), hits give low values): 1.01
normalized growth (locus YLR320W, strain mms22, hits give low values): 0.98
normalized growth (locus YLR342W, strain FKS1, hits give low values): 0.973
normalized growth (locus YLR357W, strain rsc2, hits give low values): 0.946
normalized growth (locus YLR370C, strain arc18, hits give low values): 0.96
normalized growth (locus YLR384C, strain iki3, hits give low values): 0.967
normalized growth (locus YML120C, strain ndi1, hits give low values): 0.97
normalized growth (locus YMR058W, strain fet3, hits give low values): 0.955
normalized growth (locus YMR125W, strain sto1, hits give low values): 0.933
normalized growth (locus YMR129W, hits give low values): 0.979
normalized growth (locus YMR205C, strain PFK2, hits give low values): 0.958
normalized growth (locus YMR231W, strain pep5, hits give low values): 0.979
normalized growth (locus YNL071W, strain lat1, hits give low values): 0.958
normalized growth (locus YNL183C, strain NPR1, hits give low values): 0.97
normalized growth (locus YNL209W, strain ssb2, hits give low values): 0.962
normalized growth (locus YNL248C, strain rpa49, hits give low values): 0.955
normalized growth (locus YNL322C, strain KRE1 (second series), hits give low values): 0.936
normalized growth (locus YNR049C, strain mso1, hits give low values): 0.97
normalized growth (locus YOR001W, strain rrp6, hits give low values): 0.948
normalized growth (locus YOR070C, strain gyp1, hits give low values): 0.98
normalized growth (locus YOR080W, strain dia2, hits give low values): 0.975
normalized growth (locus YOR083W, strain WHI5, hits give low values): 0.913
normalized growth (locus YOR106W, strain vam3, hits give low values): 0.889
normalized growth (locus YOR231W, strain MKK1, hits give low values): 0.969
normalized growth (locus YOR265W, strain rbl2, hits give low values): 0.969
normalized growth (locus YOR270C, strain vph1, hits give low values): 0.872
normalized growth (locus YOR290C, strain snf2, hits give low values): 0.916
normalized growth (locus YPL051W, strain arl3, hits give low values): 0.956
normalized growth (locus YPL078C, strain atp4, hits give low values): 0.957
normalized growth (locus YPL106C, strain sse1, hits give low values): 0.942
normalized growth (locus YPL240C, strain hsp82, hits give low values): 0.967
normalized growth (locus YPL256C, strain CLN2, hits give low values): 0.963
